Bioassay records as filed in PubChem.
PABP polyA inh – blocks human PABP binding to poly(A) RNA. fluorescence polarization. calls only at 35 µM. 290,000 compounds, 1% hits. P11940. AID 2014;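 further: calls also rest on retests at 20 µM and on dose response follow-up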
EBV gp42 inh – EBV gp42 inhibition; Q1HVG2; 220,000 compounds, 0.42% hits; inhibition, % (tested at 21.74 µM); Fluorescence polarization binding assay, mP read-out; in the data active means inhibition above about 50%
Target sequence (Q1HVG2 whole entry, looked up): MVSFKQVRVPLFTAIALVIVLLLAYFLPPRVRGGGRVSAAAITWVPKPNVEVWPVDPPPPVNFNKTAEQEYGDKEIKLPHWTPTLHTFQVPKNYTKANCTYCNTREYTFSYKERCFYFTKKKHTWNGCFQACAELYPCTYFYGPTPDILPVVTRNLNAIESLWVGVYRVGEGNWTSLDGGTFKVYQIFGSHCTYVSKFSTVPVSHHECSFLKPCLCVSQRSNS
eIF4E 4G PPI – blocks eIF4E binding to eIF4G | 220,000 compounds, 0.37% hits | P63073+Q04637 | TR-FRET eIF4E-eIF4GI(517-606) binding, 2 h | AID 782 | inhibition, % at 21.7 µM;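 active means inhibition above about 30%, limit read from the data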;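 further: 0% = full FRET control wells and 100% = background wells lacking eIF4GI fragment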
PABP1 MLLE inh – inhibitors of microRNA-mediated deadenylation, human PABP1 MLLE binding | 360,000 compounds, 0.36% hits | inhibition, % at 20 µM | GST-MLLE / FITC-PAM2 fluorescence polarization | AID 588489; in the data active means inhibition above about 35%, passing the limit was not always enough;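 further: plate controls were DMSO wells with GST-MLLE for no effect and wells lacking GST-MLLE protein for full effect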
eIF4H FP inh – inhibitors of RNA binding by human eIF4H; Q15056; eIF4H fluorescence polarization binding assay; inhibition, % at 35 µM; 290,000 compounds, 0.94% hits; AID 2012;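 further: calls also rest on retests at 20 µM and on dose response follow-up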
Numbers without * were called inactive; [ ] = remark or other dose. In the library only some 1.7% were active in any assay of this set; here they are far more common. Unless noted, how the calls were made is not given here.

`O=C1OC(c2cccs2)=N/C1=C/c1ccc(-c2cccc(C(=O)O)c2)o1` gave PABP polyA inh active, EBV gp42 inh -60, eIF4E 4G PPI 36*, PABP1 MLLE inh -87 and eIF4H FP inh 89.
Screening COc1ccc(C(=O)CSc2n[nH]c(-c3ccco3)n2)cc1 returned PABP polyA inh active, EBV gp42 inh -8, eIF4E 4G PPI 3, PABP1 MLLE inh 2 and eIF4H FP inh 71*.
Cc1ccc(S(=O)(=O)c2cc3c(=O)n4ccccc4nc3n(Cc3ccco3)c2=N)cc1C was read as PABP polyA inh active, EBV gp42 inh 39, eIF4E 4G PPI 9 and eIF4H FP inh 67*.
Screening COc1ccc(-c2csc(NC(=O)C3CCN(C(=O)c4ccc(F)cc4)CC3)n2)cc1OC returned PABP polyA inh inactive, PABP1 MLLE inh -1 and eIF4H FP inh -13.
Screening COc1ccccc1NC(=O)/C(C#N)=C/c1cc([N+](=O)[O-])ccc1N1CCCC1 returned PABP polyA inh inactive, EBV gp42 inh 161*, eIF4E 4G PPI 4, PABP1 MLLE inh 156 and eIF4H FP inh inconclusive.
Screening Cc1ccc(S(=O)(=O)N2CCC(C(=O)NCCc3ccccn3)CC2)cc1 returned PABP polyA inh inactive, EBV gp42 inh -25, eIF4E 4G PPI 7, PABP1 MLLE inh 0 and eIF4H FP inh -11.
O=C(OCc1cc(=O)n2c(n1)sc1ccccc12)c1ccc(O)cc1O was read as PABP polyA inh inactive, EBV gp42 inh 36, eIF4E 4G PPI 33*, PABP1 MLLE inh -25 and eIF4H FP inh 84.
Screening CC(C)(C#CC(O)(c1ccccc1)c1ccccc1)N1CCCC1 returned PABP polyA inh inactive, EBV gp42 inh -10, eIF4E 4G PPI 3, PABP1 MLLE inh 0 and eIF4H FP inh 3.
`C=C(C)C(=O)Nc1cccc(C2=NOC3(C2)C[C@@H](C(N)=O)N(C(=O)/C=C/C=C/C)C3)c1` (some centres not stated) gave PABP polyA inh active, EBV gp42 inh 6, eIF4E 4G PPI 7, PABP1 MLLE inh -2 and eIF4H FP inh 93*.
CC(SC1=Nc2ccccc2C2CC=NN12)C(=O)NC1(C#N)CCCCC1 (configuration not stated) was read as PABP1 MLLE inh 41*.
`CN(c1ccccc1)S(=O)(=O)c1cccc(NS(=O)(=O)c2cccc(C(=O)O)c2)c1` gave PABP1 MLLE inh 5.
Cc1ccc(-n2cccc2/C=C2\C(=N)N3N=C(c4ccco4)SC3=NC2=O)cc1 was read as PABP polyA inh inactive, EBV gp42 inh 67*, eIF4E 4G PPI 56*, PABP1 MLLE inh -27 and eIF4H FP inh 81.
For Cc1c(C(=O)NCc2ccc3c(c2)cc(C)n3C)cccc1[N+](=O)[O-] the results were PABP polyA inh inactive, EBV gp42 inh 5, eIF4E 4G PPI -5, PABP1 MLLE inh 48* and eIF4H FP inh 19.
`N#CCCN(CCC#N)S(=O)(=O)c1ccc(C(=O)Nc2nnc(C3=COCCO3)o2)cc1` gave PABP polyA inh active, EBV gp42 inh -21, eIF4E 4G PPI -3, PABP1 MLLE inh 1 and eIF4H FP inh 82*.
Screening CCc1cc(=O)oc2cc(C)c(CN3CCCCC3)c(O)c12 returned PABP polyA inh active, EBV gp42 inh 7, eIF4E 4G PPI -4, PABP1 MLLE inh 34 and eIF4H FP inh 70*.
For CCc1cc(=O)oc2cc(C)c(CN3CCCC3)c(O)c12 the results were PABP polyA inh active, EBV gp42 inh 10, eIF4E 4G PPI 11, PABP1 MLLE inh -19 and eIF4H FP inh 77*.
Screening CC1=C/C(=C\c2ccc(Br)o2)C(=O)O1 returned PABP polyA inh inactive, EBV gp42 inh 51*, eIF4E 4G PPI 17, PABP1 MLLE inh 2 and eIF4H FP inh 86.
COc1ccc2c(c1)C(=O)c1ccccc1CO2 was read as PABP polyA inh inactive, EBV gp42 inh -20, eIF4E 4G PPI -1, PABP1 MLLE inh 7 and eIF4H FP inh 9.
`CC(/C=N/n1cnnc1)=C\c1ccco1` gave PABP polyA inh active, EBV gp42 inh 0, eIF4E 4G PPI 9, PABP1 MLLE inh 2 and eIF4H FP inh 72.
For COc1cc(C2C3CN(C)CC=C3C(C#N)=C(N)C2(C#N)C#N)ccc1OC(C)C (configuration not stated) the results were PABP polyA inh inconclusive, EBV gp42 inh 10, eIF4E 4G PPI -5, PABP1 MLLE inh 34 and eIF4H FP inh inconclusive.
`Cc1cc(C)n2nc(C(=O)NCc3ccccc3)nc2n1` gave PABP polyA inh inactive, EBV gp42 inh -5, eIF4E 4G PPI -2, PABP1 MLLE inh -8 and eIF4H FP inh -1.
CN(C)c1ccc(C=C2SC(=S)N(Cc3ccco3)C2=O)cc1 was read as PABP1 MLLE inh inactive.
`CCOC(=O)C(NCc1ccco1)(NC(=O)c1ccc(OC)cc1)C(F)(F)F` (configuration not stated) gave PABP polyA inh inactive, EBV gp42 inh 118*, eIF4E 4G PPI 3, PABP1 MLLE inh -8 and eIF4H FP inh 11.
Screening CN(C)c1ccc(C(=O)/C=C/c2ccc(Br)cc2)cc1 returned PABP polyA inh inactive, EBV gp42 inh -36, eIF4E 4G PPI 2, PABP1 MLLE inh -26 and eIF4H FP inh -10.
For COc1ccc(NC(=O)CNS(=O)(=O)c2ccc(Cl)cc2)cc1 the results were PABP polyA inh inactive, EBV gp42 inh -15, eIF4E 4G PPI -1, PABP1 MLLE inh 14 and eIF4H FP inh 3.
For COc1cc(CNc2ncnc3c2ncn3[C@H]2CN(Cc3ccco3)C[C@@H](CO)O2)cc(OC)c1OC the results were PABP1 MLLE inh 23.
For COc1cc(Nc2nc3ccccc3n3nnnc23)cc(OC)c1OC the results were PABP polyA inh active, EBV gp42 inh -27, eIF4E 4G PPI 4, PABP1 MLLE inh -30 and eIF4H FP inh 80*.
For CCCCC1NC(C(=O)O)CS1 (configuration not stated) the results were PABP polyA inh inactive, EBV gp42 inh -2, eIF4E 4G PPI -8, PABP1 MLLE inh 38* and eIF4H FP inh -2.
`Cc1nnc(SCC(=O)Nc2ccc3c(c2)OCO3)n(N)c1=O` gave PABP polyA inh active, EBV gp42 inh -11, eIF4E 4G PPI 2, PABP1 MLLE inh 14 and eIF4H FP inh active.
For Cc1ccc(S(=O)(=O)N2C[C@H]3[C@H]4C(=O)N(c5ccccc5)C(=O)[C@H]4C[C@H](OC(=O)NCc4ccccc4)[C@@]3(O)C2)cc1 the results were PABP1 MLLE inh 4.
